Screens from PubChem.
Most compounds without a hit are left out; they make up all but 3.7% or so of the library.
PfHsp90 set2 = reduces growth (ATP signal) of yeast expressing P. falciparum Hsp90; inhibition, % at 9.4 µM; 0.32% of 310,000 active; S. cerevisiae expressing PfHsp90, BacTiter-Glo ATP, 48 h; yeast lacking PDR1 and PDR3 efflux regulators;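 active = every replicate shows inhibition above about 80%, whatever the replicate mean, limit read from the data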
TIM10 inh = TIM10 yeast growth inhibition | S. cerevisiae TIM10 strain growth, BacTiter-Glo luminescence, 24 h | 1.4% of 330,000 active | inhibition, % at 10 µM;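 active = inhibition of 40% or more at the single tested concentration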;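 also: wild-type TIM10 isogenic control strain grown at permissive 25 °C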
NALP3 yeast inh = blocks the NALP3 inflammasome reconstituted in yeast; 0.39% of 330,000 active; Yeast reconstituted NLRP3/ASC/caspase-1, beta-gal luminescence, 24 h; inhibition, % at 10 µM;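 active = inhibition of 50% or more; inactive = inhibition below 50%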
tim23-1 inh = inhibits growth of tim23-1 mutant yeast | S. cerevisiae tim23-1 growth, BacTiter-Glo luminescence, 24 h | 1.3% of 330,000 active | AID 463212 | inhibition, % at 20 µM;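 active = growth inhibition of the mutant yeast at or above 50%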;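 also: temperature-sensitive mutant grown at 25 °C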
tim10-1 inh = tim10-1 yeast growth inhibition | AID 463190 | 2.2% of 330,000 active | inhibition, % at 20 µM | S. cerevisiae tim10-1 ts strain growth, BacTiter-Glo, 24 h;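 active = inhibition of at least 40%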;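 also: mutant grown at 25 °C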
tim10-1 conf = confirmation of tim10-1 mutant yeast growth inhibitors; shares compounds with tim10-1 inh; S. cerevisiae tim10-1 ts strain growth, BacTiter-Glo, 24 h; inhibition, % at 20 µM; 56% of 7,400 active; AID 463213;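 active = inhibition of yeast growth at or above a set limit in either of two repeat tests at 20 µM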;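 also: tim10-1 mutant grown at permissive 25 °C to find synthetic lethal compounds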
TIM10 conf = TIM10 yeast growth inhibition, confirmed | shares compounds with TIM10 inh | S. cerevisiae tim10 strain growth, BacTiter-Glo luminescence, 24 h | inhibition, % at 10 µM | 63% of 4,600 active | AID 463215;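 active = inhibition of yeast growth at or above a set limit in either of two replicates at 10 µM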; also: this counterscreen used the strain with wild-type TIM10
Large screens that a line does not name were inactive (follow-up assays come after a bar, where shown).

O=C(Oc1cccnc1)c1ccccc1[N+](=O)[O-]	TIM10 inh 50.1, tim10-1 inh 52.3 | tim10-1 conf 32.6 | TIM10 conf 32.7
C=COC(=O)CSc1snc(SCC(=O)OC)c1C#N	tim10-1 inh 43 | tim10-1 conf inactive
O=C(CSc1n[nH]c(=O)[nH]c1=O)N/N=C/c1ccccc1O	none
CC(C)C(=O)N1CCC2(CC1)Oc1ccc(F)cc1C(=O)C21CC(c2ccc(Cl)cc2)=NO1 (stereo unspecified)	tim10-1 inh 47 (no result: PfHsp90 set2) | tim10-1 conf inactive
N/C(=N\OC(=O)N1CCOCC1)c1ccc(Br)cc1	TIM10 inh 50, tim10-1 inh 60 | tim10-1 conf 61 | TIM10 conf 41
C/C(=N\NC(=S)NCc1ccccc1)c1cccc(Br)c1	TIM10 inh 44.8, tim10-1 inh 42.4 | tim10-1 conf inactive | TIM10 conf inactive
CCN1CCN(CCCNC(=O)CCC(=O)N2CC(C)Oc3ccc(C)cc32)CC1 (stereo unspecified)	none
O=C(N/N=C/c1cccs1)c1cc(-c2ccc3ccccc3c2)n[nH]1	none
CSCC(CO)NS(=O)(=O)c1ccc(C)cc1 (stereo unspecified)	none
COc1ccccc1CCC(=O)N1CCC(n2nccc2NC(=O)C2CCOC2)CC1 (stereo unspecified)	none
CN(CC(=O)Nc1ccc(F)cc1)C(=O)c1cccc(NS(=O)(=O)c2ccccc2)c1	none
CCc1cc2c(C)cc(=O)oc2cc1OC(=O)C1CCCN1C(=O)OC(C)(C)C (stereo unspecified)	tim10-1 inh 46 (no result: PfHsp90 set2) | tim10-1 conf inactive
S=C(Nc1ccc(Oc2ccc(NC(=S)NC3CCCCC3)cc2)cc1)NC1CCCCC1	none
CCc1ccc(-c2cn(C3CCCCC3)c(=S)[nH]2)cc1	TIM10 inh 53, tim10-1 inh 45 | tim10-1 conf 46 | TIM10 conf 56
COc1ccc(N2CCN(C(=O)c3ccc(Br)cc3)CC2)c([N+](=O)[O-])c1	PfHsp90 set2 105, TIM10 inh 53, tim10-1 inh 54 | tim10-1 conf 48 | TIM10 conf 63
CCOC(=O)C1CCN(C(=O)c2cc3cc4cc(OC)ccc4nc3o2)CC1	TIM10 inh 52.6, tim10-1 inh 47.6 | tim10-1 conf 51.0 | TIM10 conf inactive
Cc1ccc(NC2=C/C(=N\S(=O)(=O)c3cccs3)c3ccccc3C2=O)c(C)c1	TIM10 inh 60, tim10-1 inh 74 | tim10-1 conf 49 | TIM10 conf inactive
CC1CCN(C(=S)SCc2nc(N)nc(Nc3ccccc3)n2)CC1	TIM10 inh 43.5, tim10-1 inh 40.8 | tim10-1 conf inactive | TIM10 conf 33.8
CCOc1ccc2nc3ccc4[nH]onc4c3c2c1	TIM10 inh 48.2, tim10-1 inh 42.1 | tim10-1 conf 52.7 | TIM10 conf 52.8
COC(=O)N/N=C/c1cccc(OCCSc2ccc(Cl)cc2)c1	none
Cc1ccccc1C(=O)NC1CCCCCCC1	none
Cc1ccccc1CS(=O)(=O)c1nnc([C@H](CC(C)C)NC(=O)OC(C)(C)C)o1	PfHsp90 set2 inconclusive, TIM10 inh 57.2, tim10-1 inh 65.4 | tim10-1 conf 48.0 | TIM10 conf 49.2
CCOC(=O)[C@@H]1[C@H]2COc3ccc(Br)cc3[C@@H]2N2C(=O)N(c3ccccc3)C(=O)[C@@]12C	none
O=C(NNC(=S)NCc1ccccc1)c1ccc(Br)o1	none
O=C(Nc1ccc(F)c(Cl)c1)C1CCCN(C2=NS(=O)(=O)c3ccccc32)C1 (stereo unspecified)	none
Cc1ccc(CNc2ccc(N3CCN(C)CC3=O)cc2)cc1	none
CCCc1[nH]nc2c1C(c1ccsc1)C(C#N)=C(N)O2 (stereo unspecified)	TIM10 inh 46.0, tim10-1 inh 46.9 | tim10-1 conf inactive | TIM10 conf inactive
CCc1ccc(C(=O)COC(=O)CNC(=O)COc2ccccc2)cc1	tim10-1 inh 42 | tim10-1 conf inactive
O=C(Oc1c(CN2CCOCC2)cc(Cl)c2cccnc12)c1ccccc1F	none
COC(C/C=C/C(=O)[C@H](C)OCc1ccccc1)OC	TIM10 inh 45.7, tim10-1 inh 51.7 | tim10-1 conf 47.7 | TIM10 conf 46.1
CCOC(=O)N1CCN(C(=O)c2sc3nc(-c4ccc(F)cc4)cn3c2C)CC1	TIM10 inh 43.1, tim10-1 inh 56.3 | tim10-1 conf 38.2 | TIM10 conf 39.8
C[C@H](CO)N1C[C@H](C)[C@@H](CN(C)C(=O)Nc2ccc(C(F)(F)F)cc2)Oc2ccc(NC(=O)CCC(F)(F)F)cc2C1=O	none
CCOC(=O)C1CCCN(C(=O)c2ccc(-c3ccc([N+](=O)[O-])cc3)o2)C1 (stereo unspecified)	TIM10 inh 46, tim10-1 inh 58 | tim10-1 conf 66 | TIM10 conf 58
O=C(c1cccc([N+](=O)[O-])c1)c1ccc2c(c1)OCCOCCOCCOCCO2	none (no result: PfHsp90 set2)
O=C(NC(=S)NCc1ccc(Cl)cc1Cl)c1ccco1	none
CCc1ccc(NC2=CC(=O)CC(c3ccco3)C2)cc1 (stereo unspecified)	TIM10 inh 40.9, tim10-1 inh 41.7 | tim10-1 conf inactive | TIM10 conf inactive
S=C(NCCc1ccccc1)Nc1ccc(Cl)cc1	none
O=C(NNC1=C(C(=O)C(F)(F)F)CCC1)c1ccc(Cl)cc1	PfHsp90 set2 122, TIM10 inh 41, tim10-1 inh 53 | tim10-1 conf inactive | TIM10 conf 40
O=C1C=CC(=O)N1CCNc1ncc(C(F)(F)F)cc1Cl	PfHsp90 set2 101, TIM10 inh 88, tim10-1 inh 92 | tim10-1 conf 94 | TIM10 conf 98
O=C(CN1CCOCC1)N/N=C/c1ccco1	none
CCCOC(=O)/C(=C\c1ccc([N+](=O)[O-])o1)NC(=O)c1ccccc1	TIM10 inh 53.6, tim10-1 inh 56.3 | tim10-1 conf 46.9 | TIM10 conf inactive
CCn1c(N2CCN(S(=O)(=O)c3ccc(F)cc3)CC2)nc2ccccc21	none
CCCC(C)NC(=O)COC(=O)c1cc(Br)c(Br)s1 (stereo unspecified)	none
O=C(NC1CCCCC1)N1CCN(c2nc(-c3ccccc3)cs2)CC1	tim10-1 inh 45 | tim10-1 conf inactive
O=C(/C=C/c1cccc(OCc2ccccc2)c1)c1cccnc1	TIM10 inh 64.9, tim10-1 inh 57.2 | tim10-1 conf 50.3 | TIM10 conf 51.6
COc1cc(/C=N/NC(=O)c2csc3c2CCCC3)cc(OC)c1O	none
Cn1c(/C=C(\C#N)C(N)=S)ccc1-c1ccc(Br)cc1	none (no result: TIM10 inh, NALP3 yeast inh, tim23-1 inh, tim10-1 inh)
Cc1cc(C)n(-c2nc(-n3nc(C)cc3C)c3c4c(sc3n2)COC(C)(C)C4)n1	TIM10 inh 41, tim10-1 inh 50 (no result: PfHsp90 set2) | tim10-1 conf 34 | TIM10 conf inactive
COc1ccc(C(=O)Nc2ccc(S(=O)(=O)N3CCCCC3)cc2)cc1OC	TIM10 inh 60.3, tim10-1 inh 48.9 | tim10-1 conf 33.4 | TIM10 conf inactive
Cc1ccc2c(c1)c1n[nH]c(=S)nc1n2CCc1ccccc1	TIM10 inh 40.8, tim10-1 inh 46.4 | tim10-1 conf inactive | TIM10 conf 38.4
Cn1c(=O)n(Cc2ccc(F)cc2)c(=O)c2c1nc1n2CCCN1C1CCCCC1	tim10-1 inh 48 | tim10-1 conf inactive
O=C(/C=C/c1cccc([N+](=O)[O-])c1)c1ccc2c(c1)OCCO2	TIM10 inh 47, tim10-1 inh 41 | tim10-1 conf 50 | TIM10 conf 47
COC(=O)CCCNC(=O)c1ccccn1	none
COc1ccc(/C(N)=N/OC(=O)c2ccc3c(c2)OCO3)cc1	TIM10 inh 65.8, tim10-1 inh 63.7 | tim10-1 conf 49.8 | TIM10 conf inactive
COc1ccc(N2CCN(CCS(=O)(=O)c3cc(Cl)ccc3Cl)CC2)cc1	none
CCNC(=O)COc1ccc(-c2ccccc2)cc1	none (no result: PfHsp90 set2)
Cc1ccccc1NC(NC(=O)c1cccs1)C(Cl)(Cl)Cl (stereo unspecified)	TIM10 inh 47, tim10-1 inh 43 | tim10-1 conf 49 | TIM10 conf 51
